PubChem BioAssay (Tox21)
Records with an inconclusive call do not appear. Calls of active or inactive are those of the source. Unless noted, calls come from the whole dose curve; as a rule, active = well fitted curve in the direction sought with a large enough effect in the repeat runs; inconclusive = weak or mixed curves; inactive = no such curve, though single readings can be large; an effect the other way counts as inactive or inconclusive.

Columns and labels:
[1] = qHTS assay to identify small molecule agonists of the peroxisome proliferator-activated receptor delta (PPARd) signaling pathway - cell viability counter screen (AID 743211); note: nearly all actives have a fitted effect of over 55% in size
Method in brief: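 PPARd-bla HEK293H cells (3000/well) were pre-incubated 5 h at 37 C, then exposed to compound for 17 h at 37 C. After 2 h with LiveBLAzer substrate, CellTiter-Glo was added to the same wells; luminescence read after 30 min at room temperature.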

[2] = qHTS assay to identify small molecule antagonists of the peroxisome proliferator-activated receptor delta (PPARd) signaling pathway - cell viability counter screen (AID 743213); note: nearly all actives have a fitted effect of over 50% in size
Method in brief: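 Viability counter-screen, qHTS format: PPARd-bla HEK293H, L165041 300 nM final, 17 h compound exposure at 37 C, CellTiter-Glo luminescence after 30 min RT.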

[3] = target: Bile acid receptor (Homo sapiens) (UniProt Q96RI1); test: qHTS assay to identify small molecule antagonists of the farnesoid-X-receptor (FXR) signaling pathway (AID 743217; active = well fitted inhibition curve with a large enough effect in the signal ratio in the repeat runs, not every such curve was filed as active; the % refers to the signal ratio)
Bile acid receptor (Homo sapiens), sequence (Q96RI1 whole entry, looked up): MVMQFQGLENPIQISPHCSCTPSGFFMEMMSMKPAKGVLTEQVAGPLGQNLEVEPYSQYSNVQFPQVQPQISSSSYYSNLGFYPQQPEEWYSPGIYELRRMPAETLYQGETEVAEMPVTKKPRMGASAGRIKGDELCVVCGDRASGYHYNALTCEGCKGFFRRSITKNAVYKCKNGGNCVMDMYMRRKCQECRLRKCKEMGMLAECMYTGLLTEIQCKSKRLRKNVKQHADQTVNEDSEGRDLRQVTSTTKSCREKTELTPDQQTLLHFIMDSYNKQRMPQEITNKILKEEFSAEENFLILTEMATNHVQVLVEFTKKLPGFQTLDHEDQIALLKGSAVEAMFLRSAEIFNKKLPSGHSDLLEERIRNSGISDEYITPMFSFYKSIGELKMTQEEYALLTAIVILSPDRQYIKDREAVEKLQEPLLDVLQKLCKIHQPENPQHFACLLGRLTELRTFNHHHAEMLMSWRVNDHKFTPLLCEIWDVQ
Method in brief: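 Read-out: beta-lactamase FRET fluorescence (LiveBLAzer B/G substrate, 2 h, room temperature) in GeneBLAzer FXR-UAS-bla HEK 293T cells. Compounds were co-dosed with 50 uM chenodeoxycholic acid (final) and incubated 16 h at 37 °C.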

[4] = qHTS assay to identify small molecule agonists of the farnesoid-X-receptor (FXR) signaling pathway - cell viability counter screen (AID 743218); note: nearly all actives have a fitted effect of over 45% in size
Method in brief: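 Luminescence from CellTiter-Glo, read after 30 min at RT, reports viability of GeneBLAzer FXR-UAS-bla HEK 293T cells treated 16 h with compounds in the wells used for the beta-lactamase reporter.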

[5] = target: Bile acid receptor (Homo sapiens) (UniProt Q96RI1); test: qHTS assay to identify small molecule agonists of the farnesoid-X-receptor (FXR) signaling pathway (AID 743220; active = well fitted activation curve with a large enough effect in the signal ratio in the repeat runs, not every such curve was filed as active; the % refers to the signal ratio)
Method in brief: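 FXR-UAS-bla HEK 293T cells carrying a UAS-driven beta-lactamase reporter were plated for 5 h at 37C/5% CO2, then exposed to DMSO-dissolved Tox21 10K compounds for 16 h at 37C. A LiveBLAzer B/G FRET substrate was loaded for 2 h at room temperature before fluorescence reading.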

[6] = target: Vitamin D3 receptor (Homo sapiens) (UniProt P11473); test: qHTS assay to identify small molecule agonists of the vitamin D receptor (VDR) signaling pathway (AID 743222; calls by dose curve)
Vitamin D3 receptor (Homo sapiens), sequence (P11473 whole entry, looked up): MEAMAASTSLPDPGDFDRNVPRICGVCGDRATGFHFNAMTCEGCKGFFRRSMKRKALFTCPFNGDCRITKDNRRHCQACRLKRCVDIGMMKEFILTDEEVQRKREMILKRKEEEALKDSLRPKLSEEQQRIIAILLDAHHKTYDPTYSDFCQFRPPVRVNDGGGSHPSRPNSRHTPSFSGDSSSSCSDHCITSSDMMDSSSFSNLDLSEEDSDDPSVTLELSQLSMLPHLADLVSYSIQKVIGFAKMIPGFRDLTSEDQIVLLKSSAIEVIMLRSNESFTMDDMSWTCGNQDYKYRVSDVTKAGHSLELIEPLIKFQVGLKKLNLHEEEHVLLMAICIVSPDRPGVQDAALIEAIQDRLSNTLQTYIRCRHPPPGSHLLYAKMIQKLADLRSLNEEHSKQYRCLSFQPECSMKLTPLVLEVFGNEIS
Method in brief: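 Beta-lactamase reporter readout (LiveBLAzer B/G FRET, 2 h RT) in VDR-bla cells after 16 h compound treatment at 37C, 5% CO2; cells pre-incubated 4 h before pin transfer of DMSO solutions.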

[7] = qHTS assay to identify small molecule agonists of the vitamin D receptor (VDR) signaling pathway - cell viability counter screen (AID 743224); note: series mostly up to about 63 µM; nearly all actives have a fitted effect of over 50% in size
Method in brief: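 Cytotoxicity counter screen: VDR-bla cells, 16 h compound exposure at 37C, 5% CO2; CellTiter-Glo luminescence, 30 min RT, same wells as bla read.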

[8] = qHTS assay to identify small molecule antagonists of the vitamin D receptor (VDR) signaling pathway - cell viability counter screen (AID 743225); note: nearly all actives have a fitted effect of over 50% in size
Method in brief: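 VDR-UAS-bla HEK 293T cells were plated and incubated 4 h at 37C, then dosed with compound plus 3 nM (final) 1-alpha,25-dihydroxyvitamin D3 for 16 h. After the 2 h beta-lactamase read, viability in the same wells was read as CellTiter-Glo luminescence after 30 min at room temperature.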

[9] = qHTS assay to identify small molecule agonists of the NFkB signaling pathway (AID 1159509; active = well fitted curve in the direction sought with a large enough effect in the signal ratio in the repeat runs, not every such curve was filed as active; the % refers to the signal ratio; note: series mostly up to about 61 µM)
Method in brief: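 Pathway activation was measured in ME-180 cells stably expressing beta-lactamase under NF-kB response element control. Substrate cleavage was read as the 460/530 nm emission shift after 5 hr compound incubation.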

[10] = qHTS assay to identify small molecule agonists of the NFkB signaling pathway - cell viability counter screen (AID 1159515; calls by dose curve; note: series mostly up to about 61 µM; nearly all actives have a fitted effect of over 55% in size)
Method in brief: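 ME-180 NFkB-bla cells, 2,000/well; overnight attach; compound 5 hr, 37 C/5% CO2; LiveBLAzer substrate 1.5 hr RT; then CellTiter-Glo in same wells, 30 min RT, luminescence read.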

[11] = qHTS assay to identify small molecule agonists of the endoplasmic reticulum stress response signaling pathway (AID 1159516; active = well fitted activation curve with a large enough effect in the signal ratio in the repeat runs, not every such curve was filed as active; the % refers to the signal ratio)
Method in brief: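 HeLa ESRE-bla reporter line; cpd 5 h, 37 C/5% CO2; LiveBLAzer B/G FRET substrate 2 h RT; ex 405, em 460/530 nm.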

[12] = qHTS assay to identify small molecule agonists of the endoplasmic reticulum stress response signaling pathway - cell viability counter screen (AID 1159517; calls by dose curve; note: nearly all actives have a fitted effect of over 50% in size; note: potency is the fitted concentration of half-maximal effect)
Method in brief: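 Cpd-treated ESRE-bla HeLa (5 hr, 37 C) → LiveBLAzer 2 hr RT → CellTiter-Glo 30 min RT → luminescence.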

[13] = qHTS assay to identify small molecule antagonists of the retinoid-related orphan receptor gamma (ROR-gamma) signaling pathway - cell viability counter screen (AID 1159520); note: nearly all actives have a fitted effect of over 50% in size
Method in brief: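 Tet-on ROR gamma CHO cells (1,000/well) were plated 4 hr, given compounds in DMSO for 2 hr at 37 C, then induced with 1 uM final doxycycline for 16 hr. Viability was read as ATP by CellTiter-Glo luminescence after 30 min.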

[14] = target: Nuclear receptor ROR-gamma (Homo sapiens) (UniProt P51449); test: qHTS assay to identify small molecule antagonists of the retinoid-related orphan receptor gamma (ROR-gamma) signaling pathway (AID 1159521)
Method in brief: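 Tet-on ROR-gamma CHO cells with ROR response element-luciferase reporter; compounds added 2 hr before 1 uM doxycycline induction, then 16 hr at 37 C. Antagonism scored as decreased ONE-Glo luminescence.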

[15] = qHTS assay to identify small molecule agonists of the AP-1 signaling pathway - cell viability counter screen (AID 1159525; calls by dose curve; note: nearly all actives have a fitted effect of over 55% in size)
Method in brief: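 Each titration point was normalised to DMSO and tetra n-octyl ammonium bromide controls. The read was Cell Titer Glo luminescence after 30 min at RT, following 5 h compound exposure of ME-180 AP-1-bla cells at 37 °C.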

[16] = qHTS assay to identify small molecule agonists of the AP-1 signaling pathway (AID 1159526; calls by dose curve)
[17] = qHTS assay to identify small molecule antagonists of the farnesoid-X-receptor (FXR) signaling pathway - cell viability counter screen (AID 743221; active = well fitted cell-killing curve with a large enough effect in the repeat runs, not every such curve was filed as active; note: nearly all actives have a fitted effect of over 50% in size)
Method in brief: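 GeneBLAzer FXR-UAS-bla HEK 293T cells, compound plus chenodeoxycholic acid (50 uM final), 16 h at 37 C. CellTiter-Glo added to the same wells after the beta-lactamase read; luminescence read after 30 min at room temperature as viability.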

[18] = target: Vitamin D3 receptor (Homo sapiens) (UniProt P11473); test: qHTS assay to identify small molecule antagonists of the vitamin D receptor (VDR) signaling pathway (AID 743223; active = well fitted inhibition curve with a large enough effect in the signal ratio in the repeat runs, not every such curve was filed as active; the % refers to the signal ratio)
Method in brief: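 VDR-bla cells were treated with compound plus 3 nM final 1alpha,25-dihydroxyvitamin D3 for 16 h at 37C. Beta-lactamase reporter read by B/G FRET substrate fluorescence after 2 h at room temperature. qHTS format.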

[19] = target: Peroxisome proliferator-activated receptor delta (Homo sapiens) (UniProt Q03181); test: qHTS assay to identify small molecule agonists of the peroxisome proliferator-activated receptor delta (PPARd) signaling pathway (AID 743212; calls by dose curve)
Peroxisome proliferator-activated receptor delta (Homo sapiens), sequence (Q03181 whole entry, looked up): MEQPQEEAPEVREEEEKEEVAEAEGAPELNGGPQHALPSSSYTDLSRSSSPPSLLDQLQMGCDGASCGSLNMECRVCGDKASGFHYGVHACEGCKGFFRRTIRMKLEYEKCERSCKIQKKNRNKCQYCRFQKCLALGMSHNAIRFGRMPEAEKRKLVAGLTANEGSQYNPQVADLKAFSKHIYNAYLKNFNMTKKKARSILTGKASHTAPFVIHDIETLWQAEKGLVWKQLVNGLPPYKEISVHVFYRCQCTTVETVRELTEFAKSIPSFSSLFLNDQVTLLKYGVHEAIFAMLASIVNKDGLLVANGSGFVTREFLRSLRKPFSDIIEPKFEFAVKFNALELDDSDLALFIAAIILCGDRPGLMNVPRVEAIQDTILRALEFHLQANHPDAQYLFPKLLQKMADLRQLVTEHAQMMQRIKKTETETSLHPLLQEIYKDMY
Method in brief: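 Cells expressing a UAS-driven beta-lactamase reporter (PPARd-bla HEK293H) were given test compounds after a 5 h settle and kept at 37 C. Reporter activity was then measured as FRET fluorescence using LiveBLAzer B/G substrate.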

[20] = target: Peroxisome proliferator-activated receptor delta (Homo sapiens) (UniProt Q03181); test: qHTS assay to identify small molecule antagonists of the peroxisome proliferator-activated receptor delta (PPARd) signaling pathway (AID 743215; active = well fitted inhibition curve with a large enough effect in the signal ratio in the repeat runs, not every such curve was filed as active; the % refers to the signal ratio;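 note: cells stimulated with agonist L165041 at 300 nM final during compound exposure; series mostly up to about 62 µM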)
Method in brief: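 HEK293H GeneBLAzer PPARd UAS-bla reporter cells; cpd + L165041 300 nM final, 17 h 37 C; LiveBLAzer B/G FRET substrate 2 h RT; fluorescence intensity read-out. Antagonist mode.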

Measured: Potency

O=S(=O)(O)CCN1CCN(CCO)CC1
not listed: [17] | [18] | [19] | [20]
inactive: all other assays above

Cc1ccc(C=O)cc1C
not listed: [4] | [19] | [20]
inactive: all other assays above

CC(COC(C)(C)C)OCCCO (centres undefined)
not listed: [7] | [17] | [19] | [20]
inactive: all other assays above

CCOCCOC(=O)/C=C/c1ccc(OC)cc1
not listed: [17] | [19] | [20]
inactive: all other assays above

O=C(NCCc1c[nH]c2ccccc12)c1cccnc1
not listed: [6] | [19] | [20]
inactive: all other assays above

c1ccc2nccnc2c1
not listed: [19] | [20]
inactive: all other assays above

O=C1CC(c2ccc(Cl)cc2)CC(=O)N1
not listed: [2] | [4] | [6]
inactive: all other assays above

OCCCCC(O)CO (centres undefined)
not listed: [6] | [14] | [17]
inactive: all other assays above

NS(=O)(=O)c1cc2c(cc1Cl)CN(C1CCCCC1)C2=O
not listed: [6] | [18] | [19] | [20]
inactive: all other assays above

O=C1CCCC(=O)O1
not listed: [2] | [3] | [5] | [18] | [20]
inactive: all other assays above

O=P(O)(O)OP(=O)(O)O
not listed: [3] | [5] | [19] | [20]
inactive: all other assays above

O=C(OCC(O)CO)c1ccccc1Nc1ccnc2c(C(F)(F)F)cccc12 (centres undefined)
not listed: [3] | [4] | [17] | [18] | [19] | [20]
inactive: all other assays above

NCCN1CCOCC1
not listed: [3] | [5] | [6] | [7] | [18] | [19] | [20]
inactive: all other assays above

Cc1cc(Cl)c(C)cc1Cl
active: [12] 54.9 µM
not listed: [3] | [5] | [18] | [19] | [20]
inactive: all other assays above
